Assay outcomes as filed in PubChem.
MsrA inhibitor: bovine MsrA inhibition; purified bovine MsrA, absorbance read-out; inhibition, % at 15.5 µM; 360,000 compounds, 0.75% hits; in the data active means inhibition above about 4.5%;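 further: 0% = vehicle wells with enzyme and 100% = reference inhibitor wells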
PKA-R1A activ: activators of PKA-R1A complex; P00514+P68181; PKA-R1A dissociation, Cy5-IP20 fluorescence polarization; scaled: DMSO 0%, 113 µM cGMP 100%; 340,000 compounds, 0.083% hits; activation, % at 11.4 µM;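 active means percent activation above the mean of all tested compounds plus 3 SD, cut at about 19% in these data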;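 further: higher means more PKAc released from R1A so a rise in polarization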
MsrA act: activates bovine MsrA enzyme; purified bovine MsrA, absorbance read-out; activation, % at 10.6 µM; 360,000 compounds, 0.3% hits; in the data active means activation above about 7.5%;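 further: 0% = vehicle and 100% = reference activator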
PKA-R2B activ: activates the human PKA-R2B holoenzyme complex. P22694+P31323. PKA-R2B holoenzyme dissociation, Cy5-IP20 fluorescence polarization; R2B truncated from residue 108, S112A mutant; 0% DMSO only, 100% 113 µM cGMP. activation, % at 11.4 µM. 340,000 compounds, 0.079% hits. AID 504700;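 active means activation above a cutoff set at the mean over all compounds plus 3 SD, cut at about 18% in these data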;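 further: higher means more holoenzyme dissociation and a rise in polarization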
Target sequence (P31323 whole entry, looked up, other chains not shown, the tested form may be a part): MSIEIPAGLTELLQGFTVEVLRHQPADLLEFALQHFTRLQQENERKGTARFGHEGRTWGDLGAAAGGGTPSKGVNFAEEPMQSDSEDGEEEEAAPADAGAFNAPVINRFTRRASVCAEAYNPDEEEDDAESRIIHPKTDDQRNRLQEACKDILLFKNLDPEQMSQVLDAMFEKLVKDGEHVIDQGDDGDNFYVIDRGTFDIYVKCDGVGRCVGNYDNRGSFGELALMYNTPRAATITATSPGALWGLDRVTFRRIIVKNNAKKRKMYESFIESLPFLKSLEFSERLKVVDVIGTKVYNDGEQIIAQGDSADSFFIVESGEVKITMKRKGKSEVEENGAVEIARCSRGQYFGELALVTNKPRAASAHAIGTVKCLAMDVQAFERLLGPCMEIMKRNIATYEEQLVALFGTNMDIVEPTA
R1A FP artifact: fluorescence polarization artifact in PKA-R1A activator counter-screen; Cy5-IP20 peptide alone, fluorescence polarization artifact counterscreen; activation, % at 11.4 µM; shares compounds with PKA-R1A activ; 280 compounds, 7% hits;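 active means mean activation over triplicate runs exceeds the adjusted cutoff derived for the parent primary screen, cut at about 19% in these data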;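 further: no PKA protein present so any polarization rise reflects compound interference; 0% = tracer peptide mix alone and 100% = mix with added PKA catalytic subunit; higher means stronger polarization artifact and likely false positive in parent screen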
PKA-R1A confirm: confirmation of PKA-R1A complex activators | shares compounds with PKA-R1A activ | Cy5-IP20 fluorescence polarization, PKA-R1A holoenzyme dissociation | activation, % at 11.4 µM | 280 compounds, 9% hits | AID 504800;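 active means mean activation over replicate wells exceeds the adjusted hit threshold taken from the earlier primary screen, cut at about 20% in these data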;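 further: 0% = holoenzyme mix with DMSO only and 100% = cGMP-activated control wells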
MsrA act confirm: bovine methionine sulfoxide reductase A activation confirmed | purified bovine MsrA, absorbance read-out | 1,000 compounds, 12% hits | activation, % at 10.6 µM | shares compounds with MsrA act; in the data active means activation above about 4%;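 further: enzyme coupled to thioredoxin and thioredoxin reductase with NADPH; 0% = vehicle wells and 100% = reference activator wells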
* marks the source's active call; other numbers are inactive results; / = not tested or not shown. Most compounds without a hit are left out; they make up all but 1.1% or so of the library.

SMILES	MsrA inhibitor	PKA-R1A activ	MsrA act	PKA-R2B activ	MsrA act confirm	others
CCCCC(=O)Nc1ccc(NC(=O)C2CC2)cn1	-0.8	19.6*	-2.0	-0.8	/	R1A FP artifact=5.5;PKA-R1A confirm=5.1
O=C1c2ccccc2C(=O)c2[nH]cnc21	0.1	-4.7	12.5*	-0.4	6.7*
CC1CCN(CCCNC(=O)c2ccc3c(=O)n(Cc4ccc(Cl)cc4)c(=S)[nH]c3c2)CC1	1.8	-0.7	8.2*	-2.9	-3.4
O=C(N/N=C/c1cccc([N+](=O)[O-])c1)c1cccs1	1.6	-15.1	-4.1	-2.9	/
CN1OC[C@@H]2CN(Cc3ccc4c(c3)OCO4)[C@H](c3ccc(-n4ccnc4)cc3)C[C@@H]21	-0.7	/	/	/	/
CC(=O)c1cnc(Nc2ccccc2)s1	4.5	-3.7	-2.3	9.2	/
Cc1ccc(-c2ccc(/C=N/n3cnnc3)o2)cc1	4.1	-3.4	-2.1	1.9	/
CCCC(=O)NC1=C(Cl)C(=O)c2ccccc2C1=O	0.6	5.2	9.2*	-4.6	1.4
Cc1oc2c(c1C(=O)O)C(=O)c1ccccc1C2=O	-0.5	-1.7	8.4*	5.1	0.3
CCc1nnc(N/N=C\c2ccc(OC(C)=O)c(OC)c2)n1N	0.7	-7.4	12.1*	-2.4	-2.3
O=C(Nc1cccc(C(=O)O)c1)Nc1cccc2ccccc12	-0.3	-0.2	8.3*	-9.3	-1.0
COC(CNC(=O)CN1CCN(Cc2ccc(F)cc2Cl)C1=O)OC	0.1	-0.5	-0.9	-3.6	/
C=CC(=O)NC1CCCCN(CCC)C1=O (centres undefined)	-0.2	/	/	/	/
COc1cc(SC)ccc1C(=O)OCC(=O)NC(=O)NC(C)C	-0.4	-5.1	7.9*	-0.9	-3.1
Cc1oc2c(c1C(=O)c1ccccc1)C(=O)C(=O)c1ccccc1-2	1.1	-7.9	9.3*	-10.5	13.0*
Nc1cc(C2CCCC2)nn1-c1ccccc1	-0.8	-5.8	9.1*	-1.6	-4.4
CCOC(=O)c1ccc(NC(=O)c2nc[nH]c2C(=O)N(C)CCO)cc1	-0.3	7.3	6.6	-2.3	/
COC(=O)C1=C(C)N(Cc2cccc(C(F)(F)F)c2)C(=NCc2ccc(C(F)(F)F)cc2)NC1c1ccccc1C(F)(F)F (centres undefined)	-0.8	/	/	/	/
Cc1cn([C@H]2C[C@H](O)[C@@H](CNCc3cccn3-c3nccs3)O2)c(=O)[nH]c1=O	2.7	-5.1	0.8	3.2	/
CC1=C(C#N)C(c2ccc(O)cc2)C2=C(CC(C)(C)CC2=O)N1 (centres undefined)	0.4	7.8	10.4*	-4.2	-1.2
Cc1ccc(C(=O)OCC(=O)NC2CCCCC2)cc1S(=O)(=O)N1CCCCC1	-0.1	1.2	8.4*	-2.8	-2.4
O=C(N[C@@H](Cc1cccnc1)C(=O)N1CCC[C@H]1C(=O)NCc1ccccc1)c1ccc(Cl)cc1Cl	0.0	/	/	/	/
CCC(C)(C)n1nnnc1C(c1ccc(C)cc1)N1CCN(Cc2ccc3c(c2)OCO3)CC1 (centres undefined)	0.0	-6.5	8.7*	-6.4	-1.4
Nc1[nH]c(C(=O)c2ccccc2)c(-c2ccc3ccccc3c2)c1C(=O)NC1CC1	-0.4	/	/	/	/
CCCN1CNC(=S)N(CC2CCCO2)C1 (centres undefined)	0.7	2.9	-3.7	-7.0	/
SMILES	MsrA inhibitor	PKA-R1A activ	MsrA act	PKA-R2B activ	MsrA act confirm	others
COc1ccc(OC)c(C2C(C(=O)c3ccco3)=C(O)C(=O)N2CCN2CCOCC2)c1 (centres undefined)	0.9	18.9*	-3.4	1.6	/	R1A FP artifact=1.9;PKA-R1A confirm=3.2
CC(=O)Nc1nc2cc(C(N)=O)ccc2s1	1.3	5.1	-2.7	-6.2	/
COc1ccc(OC)c(NC(=O)CSc2nnc(NC(=O)c3ccco3)s2)c1	-0.3	3.9	-12.3	-4.5	/
O=C(N1CCOCC1)N1CCN(C(=O)N(c2ccccc2)c2ccccc2)CC1	2.4	-7.7	7.9*	5.2	-1.6
O=C(Nc1c(-c2ccccc2)nc2ccccn12)c1ccccc1	2.1	3.4	-4.8	-1.4	/
O=C1C(Cl)=C(NCc2ccco2)C(=O)c2ccccc21	0.8	-7.7	14.4*	-4.7	11.0*
COc1ccc(/C=N/Nc2nncn2N)cc1Br	0.0	5.5	24.7*	-1.3	2.5
CCNC1=C(Cl)C(=O)c2ccccc2C1=O	-0.3	-2.3	12.5*	7.5	4.0*
COc1ccc(C(=O)Nc2ccccc2C(=O)Nc2ccccc2C(=O)O)cc1	0.5	-9.5	-3.5	-5.2	/
CSCCC(NC(=O)OCc1ccccc1)NC(=O)OCc1ccccc1	1.8	/	-3.2	/	/
C/C(=N\NC(=O)c1cccnc1)c1cccc([N+](=O)[O-])c1	-0.1	-1.5	-8.1	7.0	/
COc1cccc(-c2nc(N3CCCC3)c3ccccc3n2)c1O	1.1	8.4	-7.0	9.1	/
O=C1c2ccccc2C(=O)c2[nH]c(=O)[nH]c21	0.9	4.1	15.1*	7.8	3.7
c1cc2c(cc1-c1[nH]ncc1CN1C[C@H]3CC[C@H]1C3)OCO2	0.5	-11.9	12.2*	5.0	-2.1
O=C(CSCc1ccc(Cl)cc1)NN=C1CCCC1	-0.9	0.9	8.1*	-17.9	-0.7
COc1cccc(C(=O)Nc2cccc3ccccc23)c1	0.9	-2.4	20.2*	-10.8	-1.1
O=C(NN=Cc1ccc2c(c1)OCO2)c1ccccc1	3.6	-8.8	-9.9	1.9	/
CCN(CC)CCCNC(=O)c1csc(Nc2cccc3ccccc23)n1	-0.6	7.3	8.1*	4.6	-1.9
CCN(CC(=O)NCc1ccc(Cl)cc1)C(=O)c1ccc(C#N)cc1	-0.7	-4.4	15.6*	4.9	-1.4
COc1cc(/C=C2\C(=N)N3N=C(C)SC3=NC2=O)cc(Cl)c1OCCOc1ccc(NC(C)=O)cc1	0.5	7.4	0.4	-7.8	/
COc1ccccc1-c1cccc2c3c([nH]c12)[C@@H]1C[C@H]2[C@@H](C(=O)N1CC3)[C@H](C)ON2C	0.1	/	/	/	/
CCO[C@H]1OC(C(=O)NC2CC2)=C[C@@H](c2c[nH]c3ccccc23)[C@@H]1CCCO	-0.8	-5.3	8.4*	11.1	-1.1
CCOc1cc(/C=N/Nc2nnc(C)n2N)ccc1OC(C)=O	0.2	2.9	26.9*	-2.7	0.8
COc1ccc(OC)c(NS(=O)(=O)c2ccc3[nH]c(=O)[nH]c3c2)c1	0.5	13.1	0.5	5.2	/
CC(C)CNC(=O)/C=C/C=C/c1ccc2c(c1)OCO2	4.3	-1.9	-6.8	7.5	/
CC(Oc1ccccc1Cl)C(=O)N1CCOCC1 (centres undefined)	-0.4	3.4	10.6*	3.4	-1.9
